# Screens deposited in PubChem BioAssay by National Center for Advancing Translational Sciences (NCATS).
# An excerpt weighted towards active compounds, which were near 21% of everything screened.
# VP16 counter = Gal4-VP16 reporter inhibition counter-screen; Drosophila S2 Gal4-VP16 UAS-luciferase, luminescence, 20 h; Potency, µM (highest dose often 53.6 µM), inactives show at the top dose activity, negative = inhibition, hits mostly inhibitors; 3.5% of 310,000 active; AID 2546;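 also: Gal4-VP16 expression switched on by copper sulfate through the metallothionein promoter; potency is read from the fitted curve at half-maximal effect; nearly all actives have a fitted effect of over 50% in size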
# ELG1 repair inh = inhibitors of ELG1-dependent DNA repair in HEK293T cells | 2.3% of 330,000 active | Potency, µM (series often up to 46.1 µM), inactives show at the top dose activity change, negative = inhibition, actives largely listed as inhibitors | HEK293T ELG1-luciferase reporter, luminescence, 16 h; DNA damage induced by 5-fluorouridine; also: potency is read from the fitted curve at half-maximal effect; nearly all actives have a fitted effect of over 55% in size
#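 Step one: seed 2,000 cells per well. Step two: pin-transfer compound or DMSO alongside 5-fluorouridine. Step three: incubate 16 hr, 37 °C, 5% CO2. Step four: add ONE-Glo, wait 30 min, read luminescence.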
# TDP1 cell CPT = DT40-hTDP1 cell growth loss with CPT. chicken DT40 Tdp1-/-;hTDP1 cells + 20 nM CPT, ATP luminescence, 48 h. Potency, µM (series often up to 46.2 µM), without a hit: top-dose activity change, negative = growth inhibition, usual class: inhibitors. 12% of 420,000 active; also: potency is read from the fitted curve at half-maximal effect; nearly all actives have a fitted effect of over 55% in size
#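 Cell growth measured by CellTiter-Glo luminescence after a minimum 48 h, 37 C compound exposure with 20 nM CPT in Tdp1-knockout DT40 cells stably expressing hTDP1, seeded 400/well; qHTS titration format.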
# DT40 TDP1 no CPT = qHTS for Inhibitors of human tyrosyl-DNA phosphodiesterase 1 (TDP1): qHTS in cells in absence of CPT; DT40 Tdp1-/- hTDP1 cells, no CPT, ATP luminescence, 48 h; Potency, µM (top dose mostly 46.2 µM), without a hit: at the highest dose activity change, negative = growth inhibition, most hits filed as inhibitors; 15% of 420,000 active; AID 686978, 2013; also: potency is read from the fitted curve at half-maximal effect; nearly all actives have a fitted effect of over 55% in size
#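 Seeded 400 DT40-hTDP1 cells/well (vehicle DMSO, no 20 nM CPT); pinned compounds; ≥48 hr at 37 °C; CellTiter-Glo luminescence as viability measure.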
# IL1B secr inh = inflammasome signaling inhibition, IL-1 beta readout; 4.7% of 360,000 active; activity change, % at 57.5 µM; THP-1 LPS/ATP IL-1B secretion, AlphaLISA, 16 h; hits give low values; in the data active = activity change below about -50%; inconclusive = mostly about -30% to -49%
#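 THP-1 cells pretreated 1 hr with compounds (up to 57.5 uM final), then stimulated with LPS (250 ng/mL final) plus ATP (1.25 mM final); secreted IL-1B measured by AlphaLISA after 16 hr, decreased signal indicating inhibition.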
# RORgamma inh = inhibitors of mouse ROR gamma transcriptional activity; Potency, µM (top dose mostly 53.6 µM), for the others: top-dose activity change, negative = inhibition, most hits filed as inhibitors; Drosophila S2 Gal4-RORgamma UAS-luciferase reporter, 20 h; 5.4% of 310,000 active; also: potency is read from the fitted curve at half-maximal effect; nearly all actives have a fitted effect of over 60% in size
# Target sequence (P51450 whole entry, looked up, the tested form may be a part): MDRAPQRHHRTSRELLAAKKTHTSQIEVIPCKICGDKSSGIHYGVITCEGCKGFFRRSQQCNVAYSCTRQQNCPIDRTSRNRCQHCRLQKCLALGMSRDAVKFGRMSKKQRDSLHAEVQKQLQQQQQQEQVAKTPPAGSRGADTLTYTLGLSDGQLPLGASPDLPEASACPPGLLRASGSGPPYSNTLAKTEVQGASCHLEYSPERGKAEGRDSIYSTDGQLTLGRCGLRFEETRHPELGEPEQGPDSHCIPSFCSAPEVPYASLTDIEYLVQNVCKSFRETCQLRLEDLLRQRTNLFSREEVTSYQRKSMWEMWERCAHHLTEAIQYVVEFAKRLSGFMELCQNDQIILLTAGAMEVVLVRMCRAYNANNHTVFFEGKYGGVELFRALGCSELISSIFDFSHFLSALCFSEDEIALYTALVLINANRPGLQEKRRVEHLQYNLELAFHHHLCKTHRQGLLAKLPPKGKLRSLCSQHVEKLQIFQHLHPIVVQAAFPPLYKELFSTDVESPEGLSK
#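 Luciferase reporter read in Schneider cells carrying Gal4-RORγ (mouse) and UAS-Photinus luciferase; cells given compound 1 h before 700 uM copper sulfate induction, then incubated 20 h at ambient temperature.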
# Active calls of the source: *; i = inactive; ? = inconclusive; nt = no result shown; [ ] = dose if it differs, or a comment. Unless noted, calls follow the shape of the dose curve; as a rule, active = well fitted curve in the direction sought with a large enough effect; inconclusive = small, poorly fitted or top-dose-only effect, or another doubt; inactive = no such curve, though single readings can be large; an effect the other way counts as inactive or inconclusive. % is scaled to controls: 0 for no effect and ±100 for the full control effect.
SMILES,VP16 counter,ELG1 repair inh,TDP1 cell CPT,DT40 TDP1 no CPT,IL1B secr inh,RORgamma inh
CC/C=C\C/C=C\C/C=C\C/C=C\C/C=C\CCCC(=O)NCCO,-2%,nt,nt,nt,nt,3%
CC(=O)O[C@H](CC(=O)O)C[N+](C)(C)C,-1%,-6%,1%,8%,3,23%
O=C1NC(=O)N(Cc2ccc(F)cc2)C(=O)/C1=C\c1ccc([N+](=O)[O-])s1,8%,2%,13µM*,8.2µM*,-7,23%
C=CCn1c(O)c(N=Nc2c(C)n(C)n(-c3ccccc3)c2=O)c(=O)[nH]c1=S,-2%,-12%,16µM*,9.2µM*,24,-30%
Nc1ncnc2c1ncn2[C@@H]1O[C@@H]2CO[P@](=O)(S)O[C@H]2[C@H]1O,-22%,nt,nt,nt,nt,-11%
CCC1COC(Cn2cncn2)(c2ccc(Cl)cc2Cl)O1 (stereo unspecified),0%,nt,nt,nt,nt,-27%
NS(=O)(=O)c1cc(C(=O)OCC(=O)Nc2ccc3[nH]c(=O)[nH]c3c2)ccc1Cl,nt,?,1%,1%,9,nt
NC(Cc1ccccc1Cl)c1nn[nH]n1 (stereo unspecified),nt,nt,14%,-10%,17,nt
CCCC1(CCC)C(=O)NC(=NCc2ccccc2)NC1=O,-3%,?,10µM*,13µM*,21,1%
OCC1OC(n2cnc3c(Cl)ncnc32)C(O)C1O (stereo unspecified),1%,nt,9.2µM*,4.6µM*,nt,-12%
Cc1nccc2c1[nH]c1ccc(Br)cc12,nt,-7%,?,23µM*,-19,nt
COc1cccc(Nc2nc(C(N)Cc3ccc(F)cc3)cs2)n1 (stereo unspecified),nt,nt,18µM*,8.2µM*,-64*,nt
COC(=O)N1CCC2(CCCN(C)C2)CC1,10%,nt,27%,-20%,nt,-16%
CCCOC1CCCN(C(=O)CCc2nnc(Cc3cccc(C)c3)o2)C1 (stereo unspecified),25%,?,-11%,-2%,16,20%
CCCCCCC(=O)O[C@H]1CC[C@H]2[C@@H]3CCC4CC(=O)C=C(C)[C@]4(C)[C@H]3CC[C@]12C (stereo partly specified),6%,nt,nt,nt,nt,-11%
Cn1cc(/C=C(\C(=O)O)C(C(=O)O)=C2CCCCC2)c2ccccc21,0%[10 µM],14%,23µM*,15µM*,40,-15%
COC(=O)C1=C(c2c(C)noc2C)C[C@@H]2CC[C@H]1N2C(=O)NCCNC(C)=O,nt,26%,-3%,-12%,7,nt
COc1cc(C(=O)NCCSc2c(-c3ccccc3)[nH]c3ccccc23)cc(OC)c1OC,nt,nt,8.2µM*,8.2µM*,nt,nt
C[C@]12CCC(=O)C=C1C=CC1C2CC[C@@]2(C)C1CC[C@@H]2O (stereo partly specified),nt,nt,?,-27%,14,nt
Cc1ccc(C)c(CN2CCC(n3nnc4cc(F)ccc43)CC2)c1,-8%,-11%,?,?,-23,22%
CC(C)Oc1ccc(C2(C#N)CC[N+](C)(C)CC2)cc1,7%,0%,10%,-4%,0,4%
COc1cccc(N2C(=O)NC(=O)C3(Cc4cc(C)ccc4N(C)C3)C2=O)c1 (stereo unspecified),-2%,2%,?,?,2,-7%
C=CC[C@]1(O)CC[C@H]2[C@@H]3CCC4=CCCC[C@@H]4[C@H]3CC[C@@]21C,nt,nt,-29%,0%,nt,nt
CCN(CC)P(c1n(C)cc[n+]1C)N(CC)CC,-8%,-7%,?,23µM*,15,4%
CCC(C)C1NC(=O)C(NC(=O)C(CC(C)C)N(C)C(=O)C2CCCN2C(=O)C(C)O)C(C)OC(=O)C(Cc2ccc(OC)cc2)N(C)C(=O)C2CCCN2C(=O)C(CC(C)C)NC(=O)[C@H](C)C(=O)[C@H](C(C)C)OC(=O)CC1O (stereo partly specified),nt,nt,0.037µM*,0.029µM*,-100*,nt
SMILES,VP16 counter,ELG1 repair inh,TDP1 cell CPT,DT40 TDP1 no CPT,IL1B secr inh,RORgamma inh
CCc1ccc(N2C(=O)NC(=O)/C(=C/c3cccn3CCOc3ccc(C)cc3)C2=O)cc1,?,?,26µM*,?,-16,?
C=C(Cl)Cl,1%,nt,nt,nt,nt,15%
N#CC(c1ccccc1)N1CCOCC1 (stereo unspecified),1%,0%,-6%,19%,-12,7%
NC(Cc1ccc(Oc2cc(I)c(O)c(I)c2)c(I)c1)C(=O)O (stereo unspecified),-16%,nt,nt,nt,nt,9%
O=C(N=Nc1c(O)n(C2OC(=O)c3ccccc32)c2ccccc12)c1ccco1 (stereo unspecified),5%,?,nt,nt,nt,13%
COc1ccc(C(C)(C)C)cc1NC(=O)CCCn1c(=O)oc2ccccc21,4%,?,-24%,?,-14,18%
COc1cccc(O)c1CN1CCCC(C(=O)c2ccccc2SC)C1 (stereo unspecified),-3%,?,16µM*,18µM*,-29,1%
Cc1cc(NC(=O)CCl)on1,?,-19%,?,9.2µM*,-106*,?
COC(=O)C1=C(c2cccc(NC(C)=O)c2)C[C@@H]2CC[C@H]1N2C,nt,20%,-1%,-7%,4,nt
C[S@@](=O)CCCCN=C=S,-11%,nt,nt,nt,nt,3.2µM*
COc1cc(OC)c(OC)cc1/C=C1/C(=O)NC(=O)N(Cc2ccccc2)C1=O,-3%,-2%,-1%,?,-16,6%
CCC(=NCCc1c[nH]c2ccccc12)c1c(O)n(C)c(=O)n(C)c1=O,?,16µM*,4µM*,6.3µM*,?,-16%
O=C(CN1CCCCC1)NCC(=O)Nc1ccc(Br)cc1C(=O)c1ccccc1,-7%,-4%,16µM*,18µM*,23,21%
Cc1c(N=Nc2c(O)[nH]c(=S)[nH]c2=O)c(=O)n(-c2ccccc2)n1C,-10%,9%,1%,8%,10,18%
COc1ccc(N2C(=O)CS(=O)C(c3ccccc3)C2=O)cc1 (stereo unspecified),-1%[10 µM],15%,?,21µM*,20,1.3µM*
COC(/C(C)=C/C=C/C(C)=C/c1coc(C)n1)C(C)C1CC(O)C2(C)OC2C=CC(C)C2CC(CC(=O)O2)CC2OC2C(=O)O1 (stereo unspecified),nt,nt,0.12µM*,0.018µM*,29,nt
CCCCCCC(=O)N/N=C/c1c(O)n(CCc2ccccc2)c(=O)[nH]c1=O,-2%,?,?,18µM*,9,-45%
O=C(C1CCCCC1)N1CCC(c2nc3c(nnn3Cc3c(F)cccc3Cl)c(=O)[nH]2)CC1,3%,?,-19%,?,-11,?
N#Cc1cc2c(nc1SCC(=O)Nc1cc(Cl)ccc1Cl)C1CCN2CC1,-3%,9%,18µM*,?,126,?
N#Cc1ccc(NC(=O)CN2CCN(C(=O)c3cccs3)CC2)cc1Cl,nt,?,?,16µM*,-4,nt
